High-throughput results (PubChem)
Most compounds without a hit are left out; they make up all but 0.99% or so of the library.
TRHR ag – agonists of human TRH receptor; P34981; TRHR cells, calcium flux fluo-8, FDSS agonist mode; activation, % at 2 µM; 0.18% of 360,000 active; in the data active means activation above about 30%
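Steps: seed TRHR cells overnight; add fluo-8 no-wash Ca dye, RT 30 min–1.5 h; record 10 s baseline; pin-transfer compounds; monitor fluorescence 1 cycle/s for the agonist window. Calcium increases flag candidate agonists.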
TRPV1 ag – human TRPV1 agonism | Q8NER1 | 0.19% of 320,000 active | TRPV1-expressing cells, Fluo-8 calcium influx, agonist mode | activation, % at 8.33 µM; in the data active means activation above about 80%; inconclusive means between about 30% and that limit
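Cells expressing TRPV1 were dye-loaded with Fluo-8 and read kinetically: 10 s baseline, 3 min after compound (agonist portion), then 2 min after EC20 capsaicin (allosteric enhancer portion). Calcium-bound dye fluorescence at 480/520 nm.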
TRHR PAM – allosteric enhancers of human TRH receptor; enhancement, % at 2 µM; 0.66% of 360,000 active; TRHR cells, fluo-8 calcium fluorescence, EC20 TRH enhancement; AID 493056; P34981; in the data active means enhancement above about 30%
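TRHR-expressing cells loaded with fluo-8 calcium dye were read kinetically (ex 480/em 530) during compound addition, then stimulated with an EC20 of TRH (10 nM final). Enhancement of the Gq-mediated intracellular calcium response was scored.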
TRPML1 agonist – human mucolipin-1 channel agonism; activation, % (test concentration not listed); Q9GZU1; AID 624414; 0.12% of 410,000 active; TRPML1-expressing cells, Ca2+ dye fluorescence, FDSS; in the data active means activation above about 50%; inconclusive means mostly about 30% to 49%
Target sequence (Q9GZU1 whole entry, looked up): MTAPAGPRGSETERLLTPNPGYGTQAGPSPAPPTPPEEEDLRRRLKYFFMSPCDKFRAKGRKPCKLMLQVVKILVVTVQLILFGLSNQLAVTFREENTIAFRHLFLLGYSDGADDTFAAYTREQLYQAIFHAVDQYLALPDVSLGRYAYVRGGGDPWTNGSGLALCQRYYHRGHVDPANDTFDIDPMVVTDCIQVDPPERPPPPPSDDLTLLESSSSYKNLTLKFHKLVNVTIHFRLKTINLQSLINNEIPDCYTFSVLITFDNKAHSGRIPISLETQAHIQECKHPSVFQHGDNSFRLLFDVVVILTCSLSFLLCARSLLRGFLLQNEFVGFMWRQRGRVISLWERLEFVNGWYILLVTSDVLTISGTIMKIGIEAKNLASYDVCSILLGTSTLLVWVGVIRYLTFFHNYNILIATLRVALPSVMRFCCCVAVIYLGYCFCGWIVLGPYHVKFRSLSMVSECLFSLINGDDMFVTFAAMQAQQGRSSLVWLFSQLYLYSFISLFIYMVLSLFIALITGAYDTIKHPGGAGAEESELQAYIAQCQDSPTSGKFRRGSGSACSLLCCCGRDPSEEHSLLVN
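TRPML1-DL cells, Tet-induced overnight (~16 h, 37 degrees C), loaded 45-90 min at room temperature with Ca8 no-wash calcium dye plus quencher. FDSS fluorescence: 10 s baseline, compound pin-transfer, 110 s agonist read, then EC80 54-4 (4uM final) and 110 s antagonist read.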
TRPV1 PAM – human TRPV1 potentiation; 0.02% of 320,000 active; TRPV1-expressing cells, Fluo-8 calcium influx, capsaicin EC20 potentiation; potentiation, % at 8.33 µM; Q8NER1; in the data active means potentiation above about 80%; inconclusive means between about 30% and that limit
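Cells expressing TRPV1 were dye-loaded with Fluo-8 and read kinetically: 10 s baseline, 3 min after compound (agonist portion), then 2 min after EC20 capsaicin (allosteric enhancer portion). Calcium-bound dye fluorescence at 480/520 nm.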
TRPML1 blocker – blocks the human TRPML1 channel; Q9GZU1; TRPML1-inducible cells, Ca2+ dye fluorescence, FDSS; active compounds read low; inhibition of EC80 agonist-evoked calcium signal; activity change, negative = inhibition, % (test concentration not listed); 0.02% of 390,000 active; in the data active means activity change below about -50%; inconclusive means between about -30% and that limit;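 further: stimulus is agonist 54-4 at its EC80 concentration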
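Calcium fluorescence in TRPML1-DL cells induced overnight with Tet: a 110 s read after compound pin addition, then a 110 s antagonist read after challenge with 54-4 at 4 uM final (EC80).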
Large screens that a line does not name were inactive; ! = not active in a repeat.

NC(=O)CCC(=O)N1CCCC(C(=O)c2ccc(C(F)(F)F)cc2)C1 (stereo not given)	none
Oc1cncc(-c2cccnc2)c1	TRHR PAM 31
O=[N+]([O-])c1ccc(-n2nnnc2-c2ccccc2)cc1	TRHR PAM 36
O=C(c1ccc(C(F)(F)F)cc1)C1CCCN(C(=O)CCc2ccncc2)C1 (stereo not given)	TRPV1 ag 87.4
O=C(NCc1ccon1)C1CCC(=O)N(Cc2cccc(C(F)(F)F)c2)C1 (stereo not given)	TRPML1 blocker inconclusive
O=C(Cc1cccs1)Nc1cccc(-c2nnc(-c3ccco3)o2)c1	TRPV1 ag inconclusive, TRPV1 PAM 89
CCCCC(=O)OCC(=O)c1[nH]c(C)c(C(C)=O)c1C	TRHR PAM 35.0
COc1ccc(S(=O)(=O)n2cccc2)c(OC)c1	TRHR PAM 32
Cc1cc(NC(=O)CSc2nc(Cc3ccc(O)cc3)c(C)[nH]2)no1	TRPML1 blocker -54
O=c1[nH]c(CN2CCN(c3ncccn3)CC2)nc2c(Br)cc(Br)cc12	TRHR PAM 30
C(=C\c1ccnc2ccccc12)/c1ccccc1	none (no result: TRHR ag, TRPV1 ag, TRHR PAM, TRPV1 PAM, TRPML1 blocker)
COc1ccc(/C=N/n2c(-c3cc(C)[nH]n3)n[nH]c2=S)cc1	none
COc1ccc2[nH]c(C)cc2c1	none (no result: TRHR ag, TRPV1 ag, TRHR PAM, TRPV1 PAM, TRPML1 blocker)
Cc1ccc(OC(=O)c2cc(C)nn2C(C)(C)C)cc1	TRHR PAM 36 (no result: TRPV1 ag, TRPV1 PAM)
C/C(=N\Nc1ccc2nncn2n1)c1ccc(Br)s1	TRPV1 ag 96
Cc1cccc2cc(C(c3nnnn3C(C)(C)C)N(Cc3ccco3)CC3CCCO3)c(=O)[nH]c12 (stereo not given)	TRPV1 ag inconclusive
CCN1CCN(Cc2c(O)ccc3c(=O)c(-c4ccccc4OC)coc23)CC1	none
CSCCC(NC(=O)c1ccco1)C(=O)OC(C)C(=O)NC(=O)NC1CCCCC1 (stereo not given)	TRHR ag 52, TRPML1 agonist inconclusive, TRPV1 PAM inconclusive
Fc1ccc(CNc2nc(-c3ccco3)cc(C(F)(F)F)n2)cc1	TRHR PAM 38
Cc1ccc(CN2[C@H](C)[C@H](c3ccccc3)OCCS2(=O)=O)cc1	none (no result: TRHR ag, TRPV1 ag, TRHR PAM, TRPV1 PAM, TRPML1 blocker)
O=C(NNC1=NS(=O)(=O)c2ccccc21)c1ccc(Cl)cc1	none
CC(Sc1nnc(-c2cccnc2)n1N)C(=O)N1CCOCC1 (stereo not given)	none
CCC(C)NC(=O)C1CCN(S(=O)(=O)c2cccc3nonc23)CC1 (stereo not given)	TRHR PAM 31
CC(=O)N1CCN(c2ccc(NC(=O)c3cccc(Cl)c3Cl)cc2)CC1	none
CCN(CC)c1ccc2cc(C(N)=O)c(=O)oc2c1	none
CCCCOc1ccc(S(=O)(=O)N2CCN(c3ccccc3OCC)CC2)cc1	TRHR PAM 32 (no result: TRPV1 ag, TRPV1 PAM)
Cc1ccc(-n2c(C)n[nH]c2=S)cc1	none
CC(C)(C)n1ncc2c(=O)n(Cc3ccc(SC(=O)O)cc3Cl)cnc21	none (no result: TRHR ag, TRPV1 ag, TRHR PAM, TRPV1 PAM)
Cc1cc(C)cc(N(CCC#N)C(=O)CSC2=Nc3ccccc3C3CC=NN23)c1 (stereo not given)	TRHR PAM 34
O=C(Nc1ccc(S(=O)(=O)NCc2ccco2)cc1)c1ccncc1	none
CCc1cc2c(=O)oc(-c3ccccc3F)nc2s1	TRHR PAM 37
COc1ccc(OC)c(C(=O)Cn2nnc3ccccc3c2=O)c1	TRHR PAM 39
O=C(NC1CCN(Cc2ccccc2)CC1)C1CCCN(S(=O)(=O)c2cccc3nonc23)C1 (stereo not given)	TRHR PAM 36
COc1ccc(C(=O)c2sc(Nc3cccc(OC)c3)c(C(=O)Nc3cccc(C)c3C)c2N)cc1	TRPML1 agonist 61
Cc1ccc2oc(C(=O)N3CCC(c4nc5ccccc5s4)CC3)c(C)c2c1	TRPML1 agonist 54 (no result: TRPV1 ag, TRPV1 PAM)
Cc1ccc(S(=O)(=O)N2CCN(c3ccnc(-c4cccs4)n3)CC2)cc1	none (no result: TRHR ag, TRPV1 ag, TRHR PAM, TRPV1 PAM, TRPML1 blocker)
COc1ccc(C(=O)Nc2ccc3c(c2)nc(CCNC(C)=O)n3C)cc1	TRHR PAM 31
Cc1cc(C)cc(Nc2ncnc3nc[nH]c23)c1	TRPV1 ag inconclusive
CCOC(=O)c1ccc(Nc2nnc(C)c3ccccc23)cc1	TRPV1 ag 86
COc1cccc(/C=N/n2c(SC)nnc2-c2ccccc2)c1O	TRPV1 ag 88.6
CCNC(=S)N(CCO)Cc1cc2cc3c(cc2[nH]c1=O)OCO3	TRHR PAM 34 (no result: TRPML1 agonist, TRPML1 blocker)
COCCNC(=O)/C(C#N)=C/c1c(N2CCN(C)CC2)nc2c(C)cccn2c1=O	none
COc1ccc(C(=O)Nc2ccc3ccccc3c2)cc1	TRPV1 ag 96
CN(C)S(=O)(=O)c1ccc(NC(=O)CN2C(=O)NC3(CCCC3)C2=O)cc1	TRHR PAM 36
COc1ccc2nc(S(=O)Cc3ncc(C)c(OC)c3C)[nH]c2c1 (stereo not given)	TRHR PAM 32
O=C(C[N+]1(CC(O)c2ccccc2)CCOCC1)c1ccccc1 (stereo not given)	none (no result: TRHR ag, TRPV1 ag, TRHR PAM, TRPV1 PAM, TRPML1 blocker)
COc1cc(/C=C2/SC(=S)N(Cc3ccccc3)C2=O)cc(Cl)c1O	TRHR ag 159, TRPV1 ag inconclusive, TRHR PAM 92, TRPML1 agonist 65
O=C(CC1CCCCC1)Nc1nc2ccccc2s1	TRHR PAM 36
S=C(NCc1ccccc1)NCc1ccc(CNC(=S)NCc2ccccc2)cc1	TRPV1 ag inconclusive
Cc1ccc(C)c(NC(=O)CN(C)S(=O)(=O)c2cccc3cccnc23)c1	TRHR PAM 32!, TRPV1 PAM inconclusive
CCOC(=O)c1sc(NC(=O)Cn2nnc3sc4c(c3c2=O)CCCC4)nc1C	none
CN(C)S(=O)(=O)c1ccc(Cl)c(NC(=O)CN2C(=O)NC3(CCCC3)C2=O)c1	none
O=C(COc1ccccc1C(=O)Nc1ccccc1)Nc1ccccc1F	none (no result: TRHR ag, TRPV1 ag, TRHR PAM, TRPV1 PAM, TRPML1 blocker)
O=C(Cc1cccc2ccccc12)NO	none (no result: TRHR ag, TRPV1 ag, TRHR PAM, TRPV1 PAM, TRPML1 blocker)
O=C(NNC1=NS(=O)(=O)c2ccccc21)c1ccc([N+](=O)[O-])cc1	TRHR PAM 30
Cc1ccc2c(/C=C/c3c[nH]c4ccccc34)ccnc2c1C	none (no result: TRHR ag, TRPV1 ag, TRHR PAM, TRPV1 PAM, TRPML1 blocker)
CCCCC1=CC2=CC(=O)C(C)(OC(=O)CC)C(=O)C2=CN1CCc1ccccn1 (stereo not given)	TRPML1 blocker -54
CC(C)(C)n1nnnc1C(c1ccccc1)N1CCN(c2ncc(C(F)(F)F)cc2Cl)CC1 (stereo not given)	TRPML1 agonist 57 (no result: TRHR ag, TRPV1 ag, TRHR PAM, TRPV1 PAM, TRPML1 blocker)
COc1cc(C)nc(NCc2ccccc2)n1	none
CNc1c(Br)cc(/C=C2\C=C(C(O)c3cc(Br)c(NC)c(Br)c3)c3ccccc32)cc1Br (stereo not given)	none (no result: TRHR ag, TRPV1 ag, TRHR PAM, TRPV1 PAM, TRPML1 blocker)
COc1ccc(C(=O)Nc2cc3c4c(c2)CC(=O)N4CCC3)c(OC)c1	none
